# This is one part of a sample in which hits are shown more often than they occur.
# FECH inh: human FECH heme synthesis enzyme inhibition; P22830; purified FECH, Ni-mesoporphyrin absorbance 550 nm; calls only at 10 µM (by protocol); 3.3% of 20,000 active;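 active = enzyme reaction rate more than 3 SD below the solvent-only control wells on the same plate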;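 note: lower slope than DMSO wells means FECH inhibition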
# Target sequence (P22830 whole entry, looked up): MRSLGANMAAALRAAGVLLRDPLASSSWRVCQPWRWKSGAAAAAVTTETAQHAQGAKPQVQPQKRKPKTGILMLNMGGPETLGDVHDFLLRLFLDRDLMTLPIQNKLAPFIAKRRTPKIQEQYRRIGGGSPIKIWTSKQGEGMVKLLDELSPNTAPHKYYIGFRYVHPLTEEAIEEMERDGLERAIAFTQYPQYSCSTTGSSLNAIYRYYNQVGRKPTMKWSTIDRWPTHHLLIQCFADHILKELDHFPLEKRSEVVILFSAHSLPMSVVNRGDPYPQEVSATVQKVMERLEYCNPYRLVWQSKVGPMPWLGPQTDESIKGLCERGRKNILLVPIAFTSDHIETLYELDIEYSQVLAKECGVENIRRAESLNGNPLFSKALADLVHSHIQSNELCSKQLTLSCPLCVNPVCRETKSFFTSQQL
# An asterisk follows results filed as active; i = inactive; + = active, no number.
SMILES,FECH inh
C=CCn1nc(C(=O)O)c2c1CCC(N(C)Cc1sccc1C)C2 (centres undefined),i
Cc1cccc(NCc2cc(=O)n3[nH]c(NCc4ccccc4)nc3n2)c1C,i
Cc1cccc(OCC(=O)Nc2cc(C)nn2-c2ncnc3c2cnn3-c2cccc(Cl)c2)c1,i
O=C(NC1CC(=O)N(Cc2cccc(F)c2)C1)c1cnn2ccccc12 (centres undefined),i
O=C(c1ccccc1N1CCOCC1)N1CCC2(CC1)NCCNC2=O,i
C=CCNC(=O)c1ccccc1NC(=O)CN1c2ccc(C(C)C)cc2-c2ccccc2S1(=O)=O,i
Cc1ccccc1-c1nc2nc(CNCc3ccccc3)cc(=O)n2[nH]1,+
Cc1ccccc1-c1nc2nc(CNc3ccccc3F)cc(=O)n2[nH]1,+
O=C(Nc1nc2n(n1)C(c1ccc(F)cc1)C=C(c1ccccc1)N2)c1ccccc1 (centres undefined),+
CCc1ccc(-n2c(CN3CCN(S(=O)(=O)c4ccc(CC)cc4)CC3)nc3cccnc32)cc1,+
COCCN(Cc1cnn(C)c1)C(=O)CC1CNCCO1 (centres undefined),i
CCN1C(SCC(=O)Nc2cc(Cl)c(OC)cc2OC)=NS(=O)(=O)c2ccccc21,i
Cc1cccc(CNC(=O)CN2C(=O)C3CCCN3C(=O)c3ccccc32)c1 (centres undefined),i
CCCn1nnc2cc(C(=O)NC(C)C(=O)Nc3ccc(S(N)(=O)=O)cc3)ccc21 (centres undefined),i
CC(C)CCNC(=O)c1nc[nH]c1C(=O)NCc1ccccc1,i
Cn1c(=O)n(Cc2ccncc2)c(=O)c2cnc(-c3ccc(Cl)cc3)nc21,i
CCOc1c(Nc2ccc(F)cc2F)c(=O)c1=O,i
Cc1cc(C(=O)N2C[C@@H]3C[C@H](C2)[C@@H]2CCCC(=O)N2C3)n(CCN(C)C)n1,i
O=C1CC(=O)Nc2cc(S(=O)(=O)N3CCCCC3)ccc2N1,i
CCN(CC)c1nccc(-c2cc(C(=O)O)ccn2)n1,i
Cc1ccc(N2C(=O)CCS2(=O)=O)cc1S(=O)(=O)Nc1ccccn1,i
COc1ccccc1CNC(=O)c1[nH]cnc1C(=O)NCc1ccc(C)o1,+
COC(=O)c1cc2ccsc2n1CC(=O)NCCC(C)C,i
CCCN(c1nc2nc(C)cc(C)n2n1)S(=O)(=O)c1ccccc1,i
O=C(Nc1nc2n(n1)C(c1ccc(F)cc1)C=C(c1ccccc1)N2)c1ccc(Cl)cc1 (centres undefined),i
SMILES,FECH inh
O=C(CCC(=O)N1CCc2cc(S(=O)(=O)NCc3cccs3)ccc21)N1CCCCCC1,i
CC1CCCN(C(=O)c2[nH]cnc2C(=O)NC(C)C)C1 (centres undefined),i
Cc1cc(-n2cccn2)ccc1C1CC(=O)Nc2n[nH]c(C3CCC3)c21 (centres undefined),i
Cc1ccc(C2=CC(c3ccc(F)cc3)n3nc(NC(=O)c4ccccc4)nc3N2)cc1 (centres undefined),i
COc1ccc2nc(NS(=O)(=O)c3cc(C(=O)N4CCCC4)cs3)sc2c1,i
COc1ccc(N2CCN(C(=O)CCc3nc(-c4cc5ccc(C)cc5[nH]c4=O)no3)CC2)cc1,i
Cc1ccccc1NC(=O)NCCc1nc2cccnc2n1-c1ccccc1,i
Cc1ccccc1-c1nc2nc(CNC(C)C)cc(=O)n2[nH]1,i
CN(Cc1cccc2cnccc12)C(=O)c1ccc(-n2cnnc2)cc1,i
Cc1ccc(S(=O)(=O)Nc2nc3n(n2)C(c2c(F)cccc2Cl)C=C(c2ccccc2)N3)cc1 (centres undefined),+
COc1ccccc1CNC(=O)c1[nH]cnc1C(=O)NCC1CCCCC1,+
CC(C)=Cc1nc(CC2CCN(C)CC2)no1,i
CCCc1cc(=O)n2[nH]c(CNc3ccccc3C)nc2n1,+
COc1ccc(NCc2cc(=O)n3[nH]c(NCc4ccccc4Cl)nc3n2)cc1,i
CCN(CC)CCCNC(=O)C1CCN(c2ccc(-c3cccs3)nn2)CC1,i
CCc1cc(CN(C)C(CC)C(=O)Nc2ccccc2)on1 (centres undefined),i
COc1ccccc1-n1nc(C(C)C)nc1CCc1cccnc1,i
CCOc1ccc(CC(=O)Nc2cccc(N3CCCS3(=O)=O)c2)cc1,i
C=CCN(CC=C)C(=O)CN1CCc2[nH]cnc2C12CCCCC2,i
COc1ccc(OC)c(CNC(=O)Cn2c(=O)c3cnc(-c4ccccc4)nc3n(C)c2=O)c1,i
COc1cccc(S(=O)(=O)N2CCN(Cc3nc4cccnc4n3-c3cccc(C)c3)CC2)c1,i
CC(C)(CN1CCCC1)Nc1nc(CCN)nc2ccccc12,i
C=CC[C@@H]1CC=C[C@@H](C)N1C(=O)c1cn2c3c(cccc3c1=O)CC2,i
Cc1ccc(NC(=O)CN2CCN(Cc3ccccc3)S2(=O)=O)cc1C,i
COCc1cc(CN(C)c2ncnc3[nH]ccc23)[nH]n1,i
SMILES,FECH inh
CCOc1ccc(NC(=O)CN2CCCN(Cc3cccc(C)c3)S2(=O)=O)cc1,+
Cc1ccc2cc(-c3noc(CCC(=O)Nc4ccc(Cl)cc4)n3)c(=O)[nH]c2c1,i
COc1ccccc1CNC(=O)c1nc[nH]c1C(=O)NCc1ccccc1OC,+
CCOC(=O)CCc1c(C)nc2nc(CNc3cccc(C)c3)[nH]n2c1=O,+
O=C(NCCN1CCCCCC1)c1cccn1-c1nnc(N2CCCCC2)s1,i
Cc1ccc(NC(=O)CN2CCCN(Cc3cccc(Cl)c3)S2(=O)=O)c(Cl)c1,+
COc1ccc(-n2c(CN3CCN(S(=O)(=O)c4cc(F)cc(F)c4)CC3)nc3cccnc32)cc1,i
Cc1ccc2cc(C3(O)CCN(C(=O)CCn4cccn4)CC3)ccc2n1,i
CCOc1ccc(NC(=O)CN2CCCN(Cc3ccc(OC)cc3)S2(=O)=O)cc1,i
Cc1ccc(S(=O)(=O)N(Cc2ccccc2C)c2nc3nc(C)c(Cl)c(C)n3n2)cc1,i
CCCCc1nc(Cl)c(CN2C[C@H](N)C[C@H]2C(=O)NC)[nH]1,i
CCOc1ccccc1NCc1nc2nc(C(C)C)cc(=O)n2[nH]1,i
CCN1CCN(C(=O)c2ccc3oc(=O)n(Cc4ccc(C)cc4)c3c2)CC1,i
COc1ccc(CNC(=O)C2CCCN2c2nnc(N3CCCC3=O)s2)c(OC)c1 (centres undefined),+
COc1ccc(NC(=O)N2CCCC2C(=O)NCc2ccco2)cc1 (centres undefined),i
COc1ccc(C)cc1Nc1c(-c2ccc3c(c2)CCCC3)c(=O)c1=O,i
O=c1cc(CNCc2ccccc2)nc2nc(NCc3ccccc3)[nH]n12,+
CCc1c(C)nc2ncnn2c1Sc1ccc(NC(=O)Nc2cc(C)ccc2OC)cc1,i
Cc1cccc(N2CCN(S(=O)(=O)c3cc(C(=O)N4CCCCC4)cs3)CC2)c1C,i
O=C(NCCN1CCNC1=O)c1cn(Cc2ccccc2C(F)(F)F)nn1,i
COc1ccc(NC(=O)CN2CCN(Cc3ccccc3C)S2(=O)=O)cc1OC,+
Cc1ccc(C)c(OCc2cc(C(=O)NCC3CCS(=O)(=O)C3)no2)c1 (centres undefined),i
CCCc1cc(Sc2ccc(NC(=O)Nc3ccc(Cl)cc3)cc2)n2ncnc2n1,i
Cc1ccc(-c2nccc(CCC(F)(F)F)n2)c(F)c1,i
